This note sets out measurements from PubChem BioAssay (Tox21).

Molecules are shown by their SMILES. Inconclusive results are not listed. Values without a mark were called inactive. Calls of active or inactive are those of the source. Calls come from the whole dose curve; as a rule, active = well fitted activation curve with a large enough effect in the repeat runs; inconclusive = weak or mixed curves; inactive = flat fitted curve, though single readings scatter.
% is set by controls: 0 for no effect and ±100 for the full control effect; potency is the fitted concentration of half-maximal effect.

The nature of this assay: A CellTox Green Cytotoxicity Assay to monitor cytotoxicity in HEK293 cells - 16 hour (AID 1224888). Note: nearly all actives have a fitted effect of over 35% in size. The following applies: CellTox Green fluorescence; series mostly up to 76.8 µM; activity change: at the top concentration. From the text:
National Center for Advancing Translational Sciences [NCATS]
NIH Chemical Genomics Center [NCGC]
U.S. Environmental Protection Agency [EPA]
National Institutes of Environmental Health Sciences [NIEHS]
National Toxicology Program [NTP]
Cell-based models are critical for drug discovery. Determining the natural cytotoxic effects resulting from test compounds is an essential research activity. A CellTox Green Cytotoxicity Assay to monitor cytotoxicity in real time of continues cell culture during 40 hours of the compound treatment was used to screen Tox21 10K library compounds in Hek293 cells. CellTox Green Cytotoxicity Assay is a nonlytic, homogeneous, biofluorescent method to measure cytotoxicity in cell culture after experimental manipulation. The assay system uses a proprietary asymmetric cyanine dye that is excluded from viable cells but preferentially stains the dead cell's DNA. […] Viable cells produce no appreciable increases in fluorescence. Therefore, the fluorescence signal produced by the binding interaction with dead cell DNA is proportional to cytotoxicity.
The mixture of Hek293 cell suspension and reagents were dispensed at 600cells/6 ul/well in 1536-well tissue culture treated black solid bottom plates using a Multidrop dispenser. After the assay plates were incubated at a 37 C/5% CO2 incubator for 5 hours, 23 nL of compounds dissolved in DMSO, positive and negative controls was transferred to the assay plate by a pintool work station. The plates were incubated at 37 C for 40 hours. The fluorescence intensity were measured at 0h, 8h, 16h, 24h, 32h and 40h time points using ViewLux plate reader during compound treatment.
For the molecule `CC(=O)c1ccc2c(c1)N(CCCN(C)C)c1ccccc1S2`, the “activity change” value is 2.69% [at 35.3 µM, active compounds read high].
Take `Cc1cc(N)c2cc(NC(=O)Nc3ccc4nc(C)cc(N)c4c3)ccc2n1`: the “activity change” value is -34.4% [at 35.3 µM, active compounds read high].
`CC(=O)[O][Al][O]C(C)=O`: the “activity change” value is 0.561%.
For the molecule `CC(C)Nc1ccc(NC(C)C)c2c1C(=O)c1ccccc1C2=O`, the “activity change” value was 18.7% [at 35.3 µM, active compounds read high].
Regarding `CC(=O)NO`, the “activity change” value is 2.87% [at 35.3 µM, active compounds read high].
For `CC(C)(O)c1ccc(CNC(=O)c2cccnc2Oc2ccc(F)cc2)cc1`, the “activity change” value was 2.78%.
Turning to `COc1cc2nc(N(C)CCCNC(=O)C3CCCO3)nc(N)c2cc1OC` (stereo not given), the “activity change” value is -0.537% [at 35.3 µM, active compounds read high].
Turning to `CCCCCCCCO[C@@H]1O[C@H](CO)[C@@H](O)[C@H](O)[C@H]1O`, the “activity change” value was 8.72%.
For the molecule `COc1ccc(-c2nc3ccc(C4=NNC(=O)CC4C)cc3[nH]2)cc1` (stereo not given), the “activity change” value is -24.1% [at 35.3 µM, active compounds read high].
`CCCCC/C=C\C/C=C\CCCCCCCC(=O)NC(C)c1ccccc1` (stereo not given): the “activity change” value is 1.15% [at 35.3 µM, active compounds read high].
On the same count and under the same terms, the figure for `C=CCOc1ccccc1OCC(O)CNC(C)C` (stereo not given) is -0.417% [at 35.3 µM, active compounds read high]; for `O=C(O)C1(C(=O)Nc2ccc(Cl)cc2Cl)CC1` it is -7.31%; for `O=C(O)CNCC(=O)O` it is 2.15% [at 6.97 µM, active compounds read high].
For `Clc1ccc2c(c1)CCc1cccnc1C2=C1CCNCC1`, the “activity change” value is 16.5% [at 35.3 µM, active compounds read high].
As for `CN(Cc1ccc(C(C)(C)C)cc1)Cc1cccc2ccccc12`, the “activity change” value was 16.3% [at 35.3 µM, active compounds read high].
For `COc1ccc(C)cc1[N+](=O)[O-]`, the “activity change” value is -7.11%.
For the molecule `CCCC(=O)Nc1ccc(O)c(C(C)=O)c1`, the “activity change” value is 0.951% [at 35.3 µM, active compounds read high].
Still for that read-out and setting: the figure for `CCCNCC(O)COc1ccccc1C(=O)CCc1ccccc1` (stereo not given) is -0.719% [at 35.3 µM, active compounds read high].
The same measure, in the same setting: the figure for `COc1ccnc(CS(=O)c2nc3ccc(OC(F)F)cc3[nH]2)c1OC` (stereo not given) is -32.1% [at 35.3 µM, active compounds read high].
Same read-out and setting: the figure for `CCCCC(CC)COC(=O)CCCCCCCCC(=O)OCC(CC)CCCC` (stereo not given) is -15.6%.
`CCC(C)O` (stereo not given): the “activity change” value is -2.6%.
Regarding `CCCCCCCCCCCc1ccccc1`, the “activity change” value is -4.61%.
As for `CN1CCC(N(Cc2cccs2)c2ccccc2)CC1`, the Potency is 19 µM (active).
For `O=S(c1cc(Cl)cc(Cl)c1O)c1cc(Cl)cc(Cl)c1O`, the “activity change” value was 1.35% [at 35.3 µM, active compounds read high].
For `CN(C)CCCN1c2ccccc2Sc2ccccc21`, the “activity change” value was 0.948% [at 35.3 µM, active compounds read high].
In the case of `CCC(CC)Nc1ccc(C)c(C)c1`, the “activity change” value was -3.84%.
Same read-out and setting: the value for `C=CC1CC2C=CC1C2` (stereo not given) was -4.58%.
For the molecule `COc1ccc2cccc(CCNC(C)=O)c2c1`, the “activity change” value was 0.483% [at 35.3 µM, active compounds read high].
`Cc1[nH]c(C)c(Cl)c(=O)c1Cl`: the activity change is -2.28% [at 15.8 µM, active compounds read high].
For `CCOc1ccc(N=Nc2ccc(/C=C/c3ccc(N=Nc4ccc(OCC)cc4)cc3S(=O)(=O)O)c(S(=O)(=O)O)c2)cc1`, the “activity change” value was -28.3%.
For the molecule `O=C(O)c1ccco1`, the “activity change” value is -2.64%.
As for `Cc1nn(C)c(Oc2ccccc2)c1/C=N/OCc1ccc(C(=O)OC(C)(C)C)cc1`, the “activity change” value is -10.5%.
With `COCCCN1CCC(NC(=O)c2cc(Cl)c(N)c3c2OCC3)CC1`, the “activity change” value is -4.02% [at 35.3 µM, active compounds read high].
In the case of `O=C1c2ccccc2S(=O)(=O)N1CCCCN1CCN(c2ncccn2)CC1`, the “activity change” value was 4.67% [at 35.3 µM, active compounds read high].
As to `CCN(CC)CCOC(=O)C(c1ccccc1)C1CCCCC1` (stereo not given), the “activity change” value was 17% [at 35.3 µM, active compounds read high].
Regarding `O=CC1CC=CCC1` (stereo not given), the “activity change” value was 3.82%.
In the case of `CC[N+]1(CC)CCC(=C(c2ccccc2)c2ccccc2)C1C` (stereo not given), the “activity change” value was -7.05% [at 35.3 µM, active compounds read high].
`CCCCOC(=O)CCCCCCCC(=O)OCCCC`: the “activity change” value was -7.06%.
In the case of `c1ccc(CNCCNCc2ccccc2)cc1`, the “activity change” value is 2.3% [at 35.3 µM, active compounds read high].
For the molecule `CCN(CC)c1ccc(C(=C2C=CC(=[N+](CC)CC)C=C2)c2cc(S(=O)(=O)O)ccc2S(=O)(=O)[O-])cc1`, the “activity change” value is -1.21% [at 35.3 µM, active compounds read high].
